Test [1] is described as follows: qHTS of pediatric cancer cell lines to identify multiple opportunities for drug repurposing: Primary screen for A673 cells (AID 1347092). Also: nearly all actives have a fitted effect of over 45% in size. Also: potency is read from the fitted curve at half-maximal effect. In outline: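 Titration-based qHTS on A673 cells: MIPE compounds spanned 11 points (0.78 nM to 46 µM final), NPC compounds 8 points (0.59 nM to 46 µM final). Viability after 48 h was measured by ATP luminescence.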
For orientation: Quantitative high-throughput screening tests each substance at several concentrations.

Test [2] in a line: qHTS of pediatric cancer cell lines to identify multiple opportunities for drug repurposing: Primary screen for SK-N-MC cells (AID 1347093). Also: potency is read from the fitted curve at half-maximal effect. In outline: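 Metabolically active cells were quantified by ATP-dependent luminescence (CellTiter-Glo, 15 min at room temperature) following 48 h treatment. Cells had been plated at 500-1,000 per well and settled for 5 h beforehand.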
Test [3] can be described thus: qHTS of pediatric cancer cell lines to identify multiple opportunities for drug repurposing: Primary screen for NB-EBc1 cells (AID 1347095). Summed up:
(§1)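 CRCs from 8- or 11-point titrations (lowest final 0.59 nM NPC, 0.78 nM MIPE). Cell viability: CellTiter-Glo after 48 h incubation, 15 min room-temperature development, luminescence imaging.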

Test [4] is described as follows: qHTS of pediatric cancer cell lines to identify multiple opportunities for drug repurposing: Primary screen for U-2 OS cells (AID 1347096). Also: nearly all actives have a fitted effect of over 50% in size. Summed up:
(§2)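 Viability after 48 h compound treatment at 37C, 500-1,000 cells/well, read as ATP luminescence with CellTiter-Glo. Primary screens used 11-point (MIPE, 0.78 nM-46 µM) or 8-point (NPC, 0.59 nM-46 µM) final concentrations; follow-up screens used 11-point dilutions.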

The nature of test [5]: qHTS of pediatric cancer cell lines to identify multiple opportunities for drug repurposing: Primary screen for Saos-2 cells (AID 1347097). Also: nearly all actives have a fitted effect of over 40% in size. Also: potency is read from the fitted curve at half-maximal effect. In outline:
as §1

Test [6] can be described thus: qHTS of pediatric cancer cell lines to identify multiple opportunities for drug repurposing: Primary screen for SK-N-SH cells (AID 1347098). Also: nearly all actives have a fitted effect of over 65% in size. Also: potency is read from the fitted curve at half-maximal effect. In outline:
(§3)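 Cells (500-1,000/well) rested 5 h, then received compounds for 48 h; metabolically active cells were measured by CellTiter-Glo luminescence. Final concentrations spanned up to 46 µM (MIPE, 11-point) or 0.59 nM-46 µM (NPC, 8-point) in primary screens, 11-point in follow-ups.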

A short description of test [7]: qHTS of pediatric cancer cell lines to identify multiple opportunities for drug repurposing: Primary screen for NB1643 cells (AID 1347099). Also: nearly all actives have a fitted effect of over 50% in size. Also: potency is read from the fitted curve at half-maximal effect. Summed up:
as §1

The nature of test [8]: qHTS of pediatric cancer cell lines to identify multiple opportunities for drug repurposing: Primary screen for LAN-5 cells (AID 1347100). In outline:
as §2

A short description of test [9]: qHTS of pediatric cancer cell lines to identify multiple opportunities for drug repurposing: Primary screen for BT-12 cells (AID 1347101). Also: nearly all actives have a fitted effect of over 25% in size. In outline:
as §3

A short description of test [10]: qHTS of pediatric cancer cell lines to identify multiple opportunities for drug repurposing: Primary screen for Rh18 cells (AID 1347102). Also: nearly all actives have a fitted effect of over 65% in size. Also: potency is read from the fitted curve at half-maximal effect. In outline:
as §2

Test [11] in a line: qHTS of pediatric cancer cell lines to identify multiple opportunities for drug repurposing: Primary screen for MG 63 (6-TG R) cells (AID 1347105). Also: nearly all actives have a fitted effect of over 50% in size. Also: potency is read from the fitted curve at half-maximal effect. Summed up:
as §1

Test [12] in a line: qHTS of pediatric cancer cell lines to identify multiple opportunities for drug repurposing: Primary screen for Rh30 cells (AID 1347107). Also: series mostly up to about 46 µM; nearly all actives have a fitted effect of over 75% in size. Summed up:
as §2

A short description of test [13]: qHTS of pediatric cancer cell lines to identify multiple opportunities for drug repurposing: Primary screen for Rh41 cells (AID 1347108). Also: nearly all actives have a fitted effect of over 70% in size. Also: potency is read from the fitted curve at half-maximal effect. Summed up:
as §1

The nature of test [14]: qHTS of pediatric cancer cell lines to identify multiple opportunities for drug repurposing: Primary screen for BT-37 cells (AID 1347094). Also: potency is read from the fitted curve at half-maximal effect. Summed up: as §1
Test [15] in a line: qHTS of pediatric cancer cell lines to identify multiple opportunities for drug repurposing: Primary screen for OHS-50 cells (AID 1347103). Also: nearly all actives have a fitted effect of over 40% in size. Also: potency is read from the fitted curve at half-maximal effect. Summed up:
as §3

Test [16] can be described thus: qHTS of pediatric cancer cell lines to identify multiple opportunities for drug repurposing: Primary screen for RD cells (AID 1347104). Also: nearly all actives have a fitted effect of over 55% in size. Also: potency is read from the fitted curve at half-maximal effect. Summed up:
as §1

Test [17] in a line: qHTS of pediatric cancer cell lines to identify multiple opportunities for drug repurposing: Primary screen for control Hh wild type fibroblast cells (AID 1347106).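 Also: series mostly up to about 46 µM; a drop in luminescence marks cytotoxicity and a rise apparent proliferation; nearly all actives have a fitted effect of over 55% in size.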 In outline: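 Cells (500-1,000/well) in growth media were settled 5 h at 37 degrees C, then given compounds for 48 h. Viability was read as CellTiter-Glo luminescence. Primary runs used MIPE at 11 points (0.78 nM-46 µM) and NPC at 8 points (0.59 nM-46 µM); follow-ups used 11 points.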

The nature of test [18]: qHTS of pediatric cancer cell lines to identify multiple opportunities for drug repurposing: Confirmatory screen for NB1643 cells (AID 1347109). Also: nearly all actives have a fitted effect of over 45% in size. Summed up: as §2
Test [19] can be described thus: qHTS of pediatric cancer cell lines to identify multiple opportunities for drug repurposing: Confirmatory screen for A673 cells (AID 1347110). Also: potency is read from the fitted curve at half-maximal effect; nearly all actives have a fitted effect of over 65% in size. In outline:
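Forty-eight-hour viability assay. Follow-up compounds ran at 11-point dilutions; positive control bortezomib at 2.3 uM final, neutral control DMSO.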

Test [20] in a line: qHTS of pediatric cancer cell lines to identify multiple opportunities for drug repurposing: Confirmatory screen for SK-N-MC cells (AID 1347111).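 Also: potency is read from the fitted curve at half-maximal effect; cells exposed to compound for 48 h before the readout; nearly all actives have a fitted effect of over 70% in size.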 As to conditions: SK-N-MC cell viability. Summed up:
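SK-N-MC cells at 500-1,000 cells/well in growth media were pre-incubated 5 h, then exposed to compounds at 11-point dilutions for 48 h at 37 degrees C, 5% CO2. Viability was read as CellTiter-Glo luminescence.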

Molecules are shown by their SMILES. Inconclusive results are not listed. The source made the active and inactive calls. Calls follow the shape of the dose curve; as a rule, active = well fitted curve in the direction sought with a large enough effect; inconclusive = small, poorly fitted or top-dose-only effect, or another doubt; inactive = no such curve, though single readings can be large; an effect the other way counts as inactive or inconclusive.

The values that follow come from PubChem BioAssay (NCATS).

Consider `CCN(CC)CCOCCOC(=O)C1(c2ccccc2)CCCC1`, for which the Potency entry in test [1], in test [2], in test [3], in [4], in [5] and in test [6] was “inactive” in each case. In addition, the Potency result in test [7], in test [8], in [9], in test [10], in [11] and in test [12] was “inactive” throughout. Also, in [13], the Potency result is “inactive”.
Consider `CCN(Cc1ccncc1)C(=O)C(CO)c1ccccc1` (centres undefined), for which the Potency result in [1], in test [14], in test [4], in [5], in test [6] and in test [7] was “inactive” throughout. Also, the Potency entry in test [8], in test [10], in [15], in [16], in [11] and in test [12] was “inactive” in each case. Also, the Potency entry in [13] was “inactive”.
Take `Cc1ccc(/C(=C\CN2CCCC2)c2ccccn2)cc1`: the Potency result in [1], in [2], in test [14], in [5], in [6] and in [7] was “inactive” throughout. The Potency result in test [8], in test [9], in test [10], in test [16], in test [11] and in test [12] was “inactive” throughout. Besides, the Potency entry in [13] is “inactive”.
On to `CN1C(=O)CC[C@H]1c1cccnc1`, for which the Potency entry in test [1], in [2], in test [14], in test [4], in [5] and in [6] was “inactive” each time. Moreover, the Potency result in test [7], in [8], in test [10], in test [15], in [16] and in test [11] was “inactive” throughout. In addition, the Potency entry in test [12] and in test [13] was “inactive” each time.
As for `NC/C=C/C(=O)O`, the Potency entry in [1], in test [2], in test [14], in [5], in [6] and in test [7] was “inactive” in each case. Besides, the Potency result in test [8], in [10], in [15], in [16], in test [11] and in test [12] was “inactive” throughout. Also, the Potency result in test [13] is “inactive”.
Consider `C#CCN(C)CCCOc1ccc(Cl)cc1Cl`, for which the Potency result in [1], in test [2], in test [14], in test [6], in [7] and in [8] was “inactive” throughout. Besides, the Potency result in [9], in test [10], in test [16], in [12] and in test [13] was “inactive” each time. In addition, the result in test [17] was inactive.
As for `CCOC(=O)C1=C(C)NC(C)=C(C(=O)OC)C1c1cccc([N+](=O)[O-])c1` (centres undefined), the Potency entry in [1], in [14], in [4], in test [6], in [7] and in [8] was “inactive” in each case. The Potency result in test [9], in test [10], in test [16], in [12] and in test [13] was “inactive” in each case. In test [17], the molecule was classed as inactive.
For the molecule `Nc1ncn([C@@H]2O[C@H](CO)[C@@H](O)[C@H]2O)c(=O)n1`, the Potency in [1] was 6680 nM (active); in test [2], 21100 nM (active); in test [14] it was 12300 nM (active); in test [7], 7500 nM (active); in test [15], 24600 nM (active); in [16], 8410 nM (active). Further, the Potency entry in test [11] and in [12] was “inactive” throughout.
On to `CC(=O)[C@]1(O)Cc2c(O)c3c(c(O)c2[C@@H](O[C@H]2C[C@H](N)[C@H](O)[C@H](C)O2)C1)C(=O)c1ccccc1C3=O`, for which the Potency in test [1] is 422 nM (active); in test [2], 237 nM (active); in test [14], 174 nM (active); in [5], 3350 nM (active); in test [6], 433 nM (active); in [7], 376 nM (active). The Potency in test [10] was 422 nM (active); in test [15], 1100 nM (active); in [16], 1060 nM (active); in test [11], 2110 nM (active); in test [13], 841 nM (active). Moreover, the Potency entry in [12] was “inactive”.
With `CCN(CC)CC(=O)Nc1c(C)cccc1C`, the Potency entry in [1], in test [2], in [14], in test [5], in test [6] and in test [7] was “inactive” throughout. In addition, the Potency result in test [8], in test [10], in test [15], in [16], in test [12] and in test [13] was “inactive” in each case. Further, the molecule was called inactive in test [17].
`Cc1ccc(S(=O)(=O)NC(=O)NN2CCCCCC2)cc1`: the Potency entry in test [1], in test [14], in [3], in test [4], in test [5] and in [6] was “inactive” throughout. Also, the Potency result in test [7], in test [8], in test [9], in test [10], in test [15] and in test [16] was “inactive” each time. Also, the Potency result in test [11], in [12] and in [13] was “inactive” throughout.
For the molecule `CCCCCN(CCCCC)C(=O)C(CCC(=O)O)NC(=O)c1ccc(Cl)c(Cl)c1` (centres undefined), the Potency entry in test [1], in test [14], in test [3], in test [5], in [6] and in test [7] was “inactive” throughout. Besides, the Potency result in test [8], in test [10], in [15], in [16], in test [12] and in test [13] was “inactive” throughout.
With `C[C@]12CC[C@@H]3c4ccc(O)cc4C[C@@H](CCCCCCCCCS(=O)CCCC(F)(F)C(F)(F)F)[C@H]3[C@@H]1CC[C@@H]2O` (some centres undefined), the Potency entry in [1], in test [14], in test [4], in [7], in test [8] and in [9] was “inactive” each time. Further, the Potency entry in test [10], in test [16], in test [12], in [13] and in test [18] was “inactive” in each case. Besides, the figures for the Potency in [2], in test [19] and in test [20] were 9440 nM (active), 11700 nM (active) and 2610 nM (active), respectively. For the same molecule, in test [17], the molecule was classed as inactive.
For the molecule `COc1cc(Cc2cnc(N)nc2N)cc(OC)c1OC`, the Potency entry in [1], in test [14], in test [3], in [4], in [5] and in test [6] was “inactive” each time. Besides, the Potency entry in test [7], in test [8], in test [9], in [10], in test [15] and in [16] was “inactive” throughout. Further, the Potency entry in test [12] and in [13] was “inactive” each time.
